# Source: the antibiotic and cytotoxicity screens of Wong et al. (2023)
# Screen size: about 39,000 compounds; about 3,300 (8.5%) were called active. Only a selection was taken, and actives are over-represented in it overall.
# System: HepG2
# Experiment: cytotoxicity call (relative viability < 0.9)
# Conditions: 10 µM
row,SMILES,cytotoxicity call
1,COc1ccc(S(=O)(=O)N(C)C[C@@H]2Oc3ccc(NC(=O)Nc4cc(Cl)cc(Cl)c4)cc3CC(=O)N([C@@H](C)CO)C[C@@H]2C)cc1Cl,active
2,C=CC(=O)Nc1ccc([C@@H](CCc2ccc(OC)c(OC)c2)OC(=O)[C@@H]2CCCCN2C(=O)C(=O)C(C)(C)CC)cc1,inactive
3,c1cnc2c(c1)OCCN2,inactive
4,C[C@H](CO)N1C[C@H](C)[C@@H](CN(C)Cc2cccc(C(=O)O)c2)Oc2ncc(C#CC(C)(C)O)cc2C1=O,inactive
5,C[C@H](NC(=O)C[C@H]1CC[C@@H](NC(=O)CN2CCOCC2)[C@@H](CO)O1)c1ccccc1,inactive
6,Cc1noc(C)c1S(=O)(=O)Nc1cccc2c1O[C@H](CN(C)S(C)(=O)=O)[C@H](C)CN([C@@H](C)CO)C2=O,inactive
7,C[C@@H]1CN([C@H](C)CO)C(=O)c2cccc(NS(=O)(=O)c3cccs3)c2O[C@@H]1CN(C)Cc1ccncc1,inactive
8,C[C@H]1CN([C@@H](C)CO)C(=O)c2cc(NS(=O)(=O)c3ccc(Cl)cc3)ccc2O[C@@H]1CN(C)Cc1ccc(Oc2ccccc2)cc1,active
9,C[C@H]1O[C@@H](O[C@H]2CC[C@@]3(C)[C@@H](CC[C@@]4(C)[C@@H]3CC=C3[C@H]5C[C@](C)(C(=O)O)CC[C@]5(C(=O)O[C@H]5O[C@@H](CO)[C@@H](O)[C@@H](O)[C@@H]5O)CC[C@@]34C)[C@@]2(C)CO)[C@@H](O)[C@@H](O[C@H]2O[C@@H](CO)[C@@H](O)[C@@H](O)[C@@H]2O)[C@@H]1O,inactive
10,COc1ccc(S(=O)(=O)Nc2ccc3c(c2)C(=O)N([C@H](C)CO)C[C@H](C)[C@@H](CN(C)C(=O)C2CCCCC2)OCCCC[C@H](C)O3)cc1,inactive
11,C[C@@H]1CN([C@@H](C)CO)C(=O)Cc2cc(NC(=O)Nc3cccc4ccccc34)ccc2O[C@H]1CN(C)C(=O)Nc1ccccc1,inactive
12,C[C@@H]1CN([C@@H](C)CO)C(=O)c2cc(NC(=O)Cc3ccccc3)ccc2O[C@@H](C)CCCCO[C@H]1CN(C)C(=O)C1CCCCC1,inactive
13,C[C@@H]1CCCCO[C@@H](CN(C)S(=O)(=O)c2cccs2)[C@H](C)CN([C@H](C)CO)C(=O)c2cc(NS(=O)(=O)c3ccc(Cl)cc3)ccc2O1,active
14,C[C@@H]1CN([C@H](C)CO)C(=O)c2cc(NC(=O)Cn3cnnn3)ccc2O[C@H]1CN(C)Cc1ccc(Cl)c(Cl)c1,inactive
15,C[C@@H]1CCCCO[C@H](CN(C)C(=O)CCC(F)(F)F)[C@H](C)CN([C@H](C)CO)C(=O)c2cc(NS(=O)(=O)c3ccc(Cl)cc3)ccc2O1,inactive
16,CN(C)C(=O)[C@H]1[C@H](CO)[C@H]2Cn3c(ccc(C4=CCCC4)c3=O)[C@@H]1N2S(=O)(=O)c1cn(C)cn1,inactive
17,O=C(C[C@@H]1CC[C@H]2[C@@H](COC[C@@H](O)CN2Cc2ccccc2F)O1)N[C@H]1CCN(Cc2ccccc2)C1,inactive
18,COc1ccc(-c2cc(=O)c3c(O)cc(O)cc3o2)cc1,active
19,COc1ccc(NC(=O)N(C)C[C@H]2Oc3ccc(NC(=O)CCN4CCOCC4)cc3C(=O)N([C@@H](C)CO)C[C@H]2C)cc1,inactive

row,SMILES,cytotoxicity call
1,C[C@@H]1CN([C@@H](C)CO)C(=O)c2cc(/C=C/c3ccccc3)cnc2O[C@H]1CN(C)C(=O)C1CCOCC1,inactive
2,COc1ccc(CN(C)C[C@@H]2Oc3ccc(NC(=O)CCCN(C)C)cc3C(=O)N([C@@H](C)CO)C[C@H]2C)cc1,inactive
3,C[C@@H]1CN([C@H](C)CO)C(=O)c2cc(NC(=O)Nc3ccc(C(F)(F)F)cc3)ccc2O[C@@H](C)CCCCO[C@@H]1CN(C)S(=O)(=O)c1ccc(F)cc1,inactive
4,C[C@H](CO)N1C[C@H](C)[C@H](CN(C)S(=O)(=O)c2ccc(Cl)cc2)OCCCC[C@H](C)Oc2ccc(NC(=O)CCC(F)(F)F)cc2C1=O,inactive
5,COc1ccc(S(=O)(=O)N(C)C[C@H]2OCCCC[C@@H](C)Oc3ccc(NC(=O)c4ccccc4)cc3C(=O)N([C@@H](C)CO)C[C@H]2C)cc1,inactive
6,C[C@H]1CN([C@@H](C)CO)C(=O)c2cc(NC(=O)Nc3ccccc3)ccc2O[C@H]1CN(C)Cc1ccc(C(F)(F)F)cc1,inactive
7,C[C@@H]1CN([C@H](C)CO)C(=O)c2cc(NC(=O)Cc3cn(C)c4ccccc34)ccc2O[C@H]1CN(C)C(=O)Nc1cccc2ccccc12,inactive
8,C[C@H](CO)N1C[C@H](C)[C@@H](CN(C)Cc2ccc(-c3ccccc3)cc2)Oc2ccc(NS(=O)(=O)c3ccc(F)cc3)cc2CC1=O,active
9,CC(C)C(=O)[C@@H]1C(=O)O[C@@H](c2ccoc2)[C@]2(C)[C@H](O)[C@@H](O)[C@@]34O[C@]5(C)O[C@]3([C@H]12)[C@H](O)[C@@]1(O)[C@H](O)[C@]2(C)C[C@]1(O5)[C@@]4(C)[C@H]2CC(=O)O,active
10,COc1ccc(CN(C)C[C@H]2Oc3c(NC(=O)Nc4ccc(C(F)(F)F)cc4)cccc3C(=O)N([C@H](C)CO)C[C@H]2C)cc1,inactive
11,CCc1nc2ccc(C(=O)NC3CCN(Cc4ccccc4)CC3)cn2c1N(C)Cc1cc2ccccc2s1,active
12,C[C@H]1CN([C@@H](C)CO)C(=O)Cc2cc(NS(=O)(=O)c3ccc(F)cc3)ccc2O[C@@H]1CN(C)Cc1ccc(Cl)c(Cl)c1,active
13,COc1ccc(NC(=O)Nc2ccc3c(c2)C(=O)N([C@H](C)CO)C[C@@H](C)[C@@H](CN(C)Cc2ccc(-c4ccccc4)cc2)O3)cc1,active
14,COc1ccc(S(=O)(=O)Nc2ccc3c(c2)CC(=O)N([C@H](C)CO)C[C@@H](C)[C@H](CN(C)Cc2ccc(Oc4ccccc4)cc2)O3)cc1,active
15,c1ccc(-n2ncc3c2ncn2nnnc32)cc1,inactive
16,CO[C@H](CN(C)S(=O)(=O)c1ccc(F)cc1)[C@H](C)CN([C@@H](C)CO)S(=O)(=O)c1cccc(Cl)c1,inactive
17,CCc1nc(C(N)=O)c(Nc2ccc(N3CCC(N4CCN(C)CC4)CC3)c(OC)c2)nc1NC1CCOCC1,active
18,CCSC1=C(C#N)C(=O)N[C@@H](CO)S1,inactive
19,COc1ccc(CN(C)C[C@H]2OCCCC[C@H](C)Oc3ccc(NS(=O)(=O)c4ccc(OC)cc4)cc3C(=O)N([C@H](C)CO)C[C@@H]2C)cc1,inactive

row,SMILES,cytotoxicity call
1,COCC#Cc1cnc2c(c1)C(=O)N([C@@H](C)CO)C[C@@H](C)[C@H](CN(C)C(=O)c1ccc3c(c1)OCO3)O2,inactive
2,C[C@H]1CN([C@@H](C)CO)C(=O)Cc2cc(NS(=O)(=O)c3cccs3)ccc2O[C@@H]1CN(C)S(=O)(=O)c1cn(C)cn1,inactive
3,C[C@@H]1CN([C@@H](C)CO)C(=O)c2cc(C#CC3(O)CCCC3)cnc2O[C@H]1CN(C)C(=O)CN(C)C,inactive
4,O=C(C[C@H]1C=C[C@@H](NC(=O)CN2CCOCC2)[C@H](CO)O1)NCCc1ccncc1,inactive
5,CCC(=O)Nc1ccc(Cl)cc1,inactive
6,C[C@H]1CN([C@@H](C)CO)C(=O)Cc2cc(NC(=O)c3ccncc3)ccc2O[C@@H]1CN(C)S(=O)(=O)c1ccccc1,inactive
7,C[C@@H]1CN([C@@H](C)CO)C(=O)c2cc(NC(=O)CCCCCC(=O)Nc3ccccc3N)ccc2O[C@H]1CN(C)Cc1ccc(C(F)(F)F)cc1,inactive
8,C[C@H](CO)N1C[C@H](C)[C@@H](CN(C)Cc2ccccc2)Oc2c(NC(=O)c3cnccn3)cccc2C1=O,inactive
9,Cc1noc(C)c1S(=O)(=O)Nc1cccc2c1O[C@@H](CN(C)CC1CC1)[C@@H](C)CN([C@H](C)CO)C2=O,inactive
10,C[C@H](CO)N1C[C@H](C)[C@H](CN(C)Cc2ccc(-c3ccccc3)cc2)Oc2ccc(NC(=O)C3CCCCC3)cc2CC1=O,inactive
11,CCOC(=O)C1=C(C)NC(C)=C(C(=O)OC)C1c1cccc([N+](=O)[O-])c1 (stereo unspecified),inactive
12,COc1ccccc1S(=O)(=O)N[C@H]1CC[C@@H](CCNC(=O)C2CC2)O[C@H]1CO,inactive
13,C[C@@H]1CN([C@@H](C)CO)C(=O)Cc2cc(NC(=O)C3CCCCC3)ccc2O[C@H]1CN(C)Cc1ccc(Cl)c(Cl)c1,inactive
14,Cc1c(Cl)cccc1Nc1ccccc1C(=O)O,inactive
15,COc1ccc(S(=O)(=O)Nc2ccc3c(c2)C(=O)N([C@@H](C)CO)C[C@H](C)[C@@H](CN(C)Cc2ccc(Oc4ccccc4)cc2)O3)cc1,inactive
16,COc1ccc(-c2cc(C(F)F)nn2-c2ccc(S(N)(=O)=O)cc2)cc1F,inactive
17,C[C@H]1CN([C@@H](C)CO)S(=O)(=O)c2ccc(C#CCC3CCCC3)cc2O[C@H]1CN(C)C(=O)CN(C)C,active
18,CC1=CC(=O)C2=C(C)CCC3C(C)C(=O)OC3C12 (stereo unspecified),inactive
